An excerpt weighted towards active compounds, which were near 3.5% of everything screened.
GPR151 activ – activators of human GPR151. PathHunter beta-arrestin GPR151 cells, luminescence. Q8TDV0. activation, % at 11.2 µM. 650,000 compounds, 1% hits. AID 1508602; in the data active = activation above about 4.9%;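 note: 0% = median of compound wells and 100% = cells with positive control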
MITF inh – human MITF inhibition, primary screen; O75030; AlphaScreen MITF homodimerization, bead proximity signal; inhibition, % at 2.6 µM; 650,000 compounds, 0.91% hits; AID 1259374; in the data active = inhibition above about 50%;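 note: 0% = vehicle wells with protein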
Target sequence (O75030 whole entry, looked up): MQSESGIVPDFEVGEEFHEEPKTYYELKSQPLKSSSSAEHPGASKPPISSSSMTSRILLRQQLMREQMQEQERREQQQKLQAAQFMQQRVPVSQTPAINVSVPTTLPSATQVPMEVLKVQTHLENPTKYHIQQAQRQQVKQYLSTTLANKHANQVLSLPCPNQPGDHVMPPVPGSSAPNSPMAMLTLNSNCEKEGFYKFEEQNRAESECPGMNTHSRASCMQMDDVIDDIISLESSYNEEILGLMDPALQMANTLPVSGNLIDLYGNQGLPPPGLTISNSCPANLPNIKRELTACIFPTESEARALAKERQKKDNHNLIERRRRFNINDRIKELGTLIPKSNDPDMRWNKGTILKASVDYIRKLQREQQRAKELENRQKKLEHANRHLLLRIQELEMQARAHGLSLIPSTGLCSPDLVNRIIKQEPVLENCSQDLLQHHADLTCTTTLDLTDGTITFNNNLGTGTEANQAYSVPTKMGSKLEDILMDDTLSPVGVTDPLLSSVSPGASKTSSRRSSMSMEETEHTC
FBW7 activator – activators of human E3 ligase FBW7. AlphaScreen FBW7–phospho-cyclin E peptide binding, activator screen. normalized activity (activation), % at 26.1 µM. 650,000 compounds, 0.13% hits. AID 1259310; in the data active = normalized activity above about 1.9%;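 note: purified mutant Fbw7 with reduced substrate affinity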
TEAD-YAP block – TEAD-YAP interaction inhibition; 640,000 compounds, 1.4% hits; inhibition, % at 9.12 µM; AID 1259422; HEK-TIYL cells, TEAD-Gal4/YAP UAS-luciferase luminescence; in the data active = inhibition above about 32%;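 note: 0% = median of test compound wells and 100% = reference inhibitor wells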
GPR151 conf act – human GPR151 activation, confirmation screen; shares compounds with GPR151 activ; GPR151 PathHunter beta-arrestin cells, luminescence, 90 min; % of EA-reagent control over plate median; activation, % at 11.2 µM; 6,700 tested, under 10 active; AID 1508609;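 active = mean percent activation across replicates above the confirmation screen cutoff of 4.91%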
GPR119 ag – activates human GPR119 in a GPR151 counter-screen. shares compounds with GPR151 activ. GPR119 PathHunter beta-arrestin cells, luminescence, 90 min; 0 = compound-well median, 100 = enzyme-acceptor control. activation, % at 11.2 µM. 6,700 compounds, 0.3% hits;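 active = mean percent activation in the counterscreen above 29.09%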;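 note: counterscreen on off-target GPR119 to flag nonselective hits from the GPR151 activator screen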
* = called active by the depositor; . = no result shown.

SMILES	GPR151 activ	MITF inh	FBW7 activator	TEAD-YAP block	GPR151 conf act	GPR119 ag
CCOc1ccccc1OCCN[C@H](C)Cc1ccc(OC)c(S(N)(=O)=O)c1	6.8*	-16	0	-2	0	0
CCOC1(OCC)N=C(N)C2(C#N)C(c3cccc(Br)c3)C12C#N (stereo not drawn)	1	23	0	-10	.	.
O=C1C2C3C=CC(C3)C2C(=O)N1Nc1c(Cl)cc(Cl)cc1Cl (stereo not drawn)	6.6*	1	0	2	2	5
O=c1[nH]c(CSc2nnc(Nc3ccccc3F)s2)nc2ccccc12	7.2*	-19	0	-1	0	4
CN(C)c1ccc(-c2cnc3ccc(NCc4ccccn4)nn23)cc1	1	-2	0	9	.	.
Cc1noc(C)c1C(=O)Nc1cccc([N+](=O)[O-])c1C	-1	6	0	3	.	.
Cc1ccc(NC(=O)NC23CC4CC(CC(C4)C2)C3)cc1	5.6*	-7	0	-22	1	3
CCOc1ccc(C2NCCc3cc(OCC)c(OCC)cc32)cc1OC (stereo not drawn)	0	4	0	1	.	.
Cn1cccc1C(=O)NC(=O)CSc1cccc[n+]1[O-]	4.9*	-1	0	-3	1	7
Cc1ccc(-c2cnc(NCc3ccco3)nc2)cc1	1	-2	0	-44	.	.
CN(C)c1ccc(NC(=O)CC2NCCNC2=O)cc1 (stereo not drawn)	5.0*	7	0	-5	-1	1
CC(C)CCNC(=O)CN(Cc1ccccc1)S(=O)(=O)c1ccc(F)cc1	1	-5	0	-14	.	.
CS(=O)(=O)N1CCN(C(=O)c2cccnc2)CC1	1	8	0	5	.	.
Cc1cccc(CN2CCc3nnc(C4CCCO4)n3CC2)c1 (stereo not drawn)	1	3	0	21	.	.
COc1ccc(-c2c(C)oc3cc(OCC(=O)OC(C)C)ccc3c2=O)cc1OC	0	10	0	2	.	.
CCOC(=O)C1=C(C)OC(N)=C(C#N)C1c1ccc(OC)c(OCC)c1 (stereo not drawn)	5.2*	-22	0	1	0	10
CCNC(=O)CNS(=O)(=O)c1ccc(C)cc1	7.9*	4	0	2	0	1
CC(C)(CO)CN1CCCC(C(=O)Nc2cccc(-c3ccc(F)cc3)c2)C1 (stereo not drawn)	6.2*	-18	1	-5	-1	-15
COc1cccc(OC)c1C(=O)NCc1nc(-c2ccc(Cl)cc2)no1	8.0*	1	0	8	0	-9
Cc1cc(C)n(-c2cc(NCCO)nc(C)n2)n1	11*	-3	0	2	0	-11
CC1=C(C(=O)Nc2ccc(C)cn2)C(c2ccc(C)cc2)C2=C(CC(C)(C)CC2=O)N1 (stereo not drawn)	1	10	0	8	.	.
Cc1ccc2c(c1)-c1c(cnn1CC(=O)NC1CCCC1)CO2	0	0	0	2	.	.
COCCN1CCCc2ccc(NS(=O)(=O)c3cc(C)ccc3C)cc21	5.2*	-1	0	15	0	3
Cc1ccc(C)c(OCCCn2c(C(C)NC(=O)c3ccco3)nc3ccccc32)c1 (stereo not drawn)	4	11	0	10	.	.
O=C(Nc1ccc(O)c(-c2nc3ccccc3s2)c1)C1CC1	3	14	0	4	.	.
SMILES	GPR151 activ	MITF inh	FBW7 activator	TEAD-YAP block	GPR151 conf act	GPR119 ag
CCOC(=O)C(N)CSC1CCCCO1 (stereo not drawn)	8.2*	35	0	-5	0	-1
O=[N+]([O-])c1ccccc1CN1CCN(c2ncccn2)CC1	1	25	0	3	.	.
CC1CCc2c(sc(NC(=O)c3cc4ccccc4c(=O)o3)c2C(N)=O)C1 (stereo not drawn)	0	0	0	-2	.	.
CC(C)N(CCC#N)S(=O)(=O)c1cccc2nsnc12	-1	-4	0	7	.	.
CSc1cccc(NC(=O)N2CCN(c3ccc(C)nn3)CC2)c1	5.6*	1	0	4	1	-3
Cc1ccc(-c2nnc(CCC(=O)N(C)Cc3ccc4nsnc4c3)o2)s1	1	2	0	-1	.	.
COc1ccc(CCNC(=O)c2csc(Nc3ccc(C(F)(F)F)cc3)n2)cc1	6.2*	10	0	-11	0	2
O=C(c1nc2ccccc2s1)C1CCN(C(=O)Cn2cnc3ccccc3c2=O)CC1	0	5	0	-2	.	.
CC(=O)Nc1ccc(Nc2cc(C)nc(NCCCN3CCCC3=O)n2)cc1	5.6*	8	0	-5	-1	-8
COC(=O)CSc1nnc(COc2ccccc2OC)n1C	5.3*	2	0	-5	1	4
O=C(CCCCCn1nnc2ccccc2c1=O)N1CCN(C2CCCCC2)CC1	0	8	0	3	.	.
CCOc1ccc(CC(=O)Nc2ccc(I)cc2)cc1OCC	6.0*	6	0	-5	0	-21
O=C(NC(=S)NCc1cccnc1)c1cc2ccccc2o1	-1	12	0	-6	.	.
O=C(Cc1cccnc1)N[C@H](Cc1ccc(Cl)cc1)c1nc2ccc(-c3cn[nH]c3)cc2c(=O)[nH]1	5.5*	4	0	9	1	12
Cc1ccc2onc(CNC(=O)N3CCCCC3)c2c1	7.0*	7	0	-10	0	4
NNC(=O)CSc1nc2cccnc2s1	5.1*	-15	-1	2	0	6
CC(=O)c1sc(N2CCc3ccccc32)nc1C	-1	-12	0	-33	.	.
COc1cc(C(=O)NCc2nc(-c3ccncc3)n[nH]2)cc(OC)c1OC	0	-3	0	-3	.	.
COC(=O)c1ccccc1NC(=O)C(C)N(c1ccc(Cl)cc1)S(C)(=O)=O (stereo not drawn)	6.8*	-1	0	3	0	8
c1ccc(CN2CCN(Cc3nnnn3Cc3cccs3)CC2)cc1	5.9*	10	0	2	0	-3
Cc1ccc(-c2csc(C(C#N)=C3CCCCC3)n2)cc1	5.4*	2	0	-62	0	-10
O=C(CSc1nnc(-c2ccccn2)n1Cc1ccccc1)NCc1cccs1	0	7	0	-7	.	.
O=c1c2ccccc2n2c(-c3ccc(O)cc3)nnc2n1Cc1ccccc1	0	8	0	-1	.	.
O=C(Cn1nc(C(F)(F)F)c2c1CCC2)N1CCCC1	-1	0	0	-4	.	.

Source: PubChem BioAssay (The Scripps Research Institute Molecular Screening Center)
